Screening data as filed in PubChem BioAssay.
Tgondii IFNg: inhibitors of Toxoplasma gondii growth with IFN-gamma; Toxoplasma gondii growth in IFN-gamma-treated host cells; hits give low values; activity change, negative = inhibition, % (test concentration not listed); 69,000 compounds, 3.8% hits; AID 1259416; in the data active = activity change below about -70%, passing the limit was not always enough;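 note: host cells are HeLa cells infected with Toxoplasma gondii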
Large screens that a line does not name were inactive; ! = a repeat was not active. The full list was thinned out, with hits kept by preference.

Cc1cc(C)cc(CN2CC3CNC(C3)C2)c1 (centres undefined)	none
Cc1cccc(OCC(=O)N2CCCN3CCC[C@H]3C2)c1C	none
CCN(CC1CCOCC1)C1CCCNC1 (centres undefined)	none
CCOP(=S)(OCC)Oc1nc(Cl)c(Cl)cc1Cl	Tgondii IFNg -76!
C[C@]12CC[C@H]3[C@@H](CC[C@]4(O)C[C@@H](O)CC[C@]34C=O)[C@@]1(O)CC[C@@H]2C1=CC(=O)OC1	none
C1CC2(CCN1)CC(N1CCOCC1)CO2 (centres undefined)	none
CN1CCC2(CCCN(c3cnccn3)C2)CC1	none
Cc1ccc2c(c1)Cc1c(C(=O)NN3CCCCC3)nn(-c3ccc(Cl)cc3Cl)c1-2	Tgondii IFNg -75!
C=CCOCc1cncc2c1CCN(C1CCOC1)C2 (centres undefined)	none
O=C(NCCc1ccccc1)c1cc2cccnc2n(Cc2ccc(F)cc2)c1=O	none
CCc1nn2c(=O)cc(CN3CCCC4(CNC(=O)O4)C3)nc2s1 (centres undefined)	none
O=C(Nc1cccc(F)c1)c1cc2cccnc2n(Cc2ccc(F)cc2)c1=O	none
COc1ccc(NC(=O)c2cc3cccnc3n(Cc3ccc(Cl)cc3)c2=O)cc1OC	none
O=C(Nc1ccc(F)c(Cl)c1)c1cc2cccnc2n(Cc2ccc(F)cc2)c1=O	none
CO[C@H]1CCC(O[C@H]2CC([C@]3(C)CC[C@]4(C[C@H](O)[C@@H](C)[C@@H]([C@@H](C)/C=C(\C)C(=O)[C@H](C)C[C@H](C)C(=O)O)O4)O3)O[C@]3(O[C@@H](C4O[C@@](O)(CO)[C@H](C)C[C@@H]4C)C[C@@H]3C)[C@@H]2C)O[C@@H]1C (some centres undefined)	Tgondii IFNg -78.2
CC1(C)C2CC(=O)[C@]3(C)C(CC[C@@]4(C)[C@H](c5ccoc5)OC(=O)[C@H]5O[C@]543)[C@@]2(C)C(=O)C[C@H]1O (some centres undefined)	none
Cc1cccc2cc(CN3CCCN4CCC[C@H]4C3)c(=O)[nH]c12	none
O=C1COC2(CCNCC2)c2ccccc2N1	none
CN(C)CCN1C(=O)CC[C@@H]2[C@@H]1CCN2Cc1ccccn1	none
C=CCN1CCN(Cc2nccs2)Cc2cccnc21	none
CN1C(=O)CN=C(c2ccccc2)c2cc(Cl)ccc21	none
Cc1c(C(=O)N2CCC3(CC2)OCCO3)oc2ccc3c(c12)C(O)CC1(CCCCC1)O3 (centres undefined)	none
Cc1oc(-c2ccccc2)nc1CN1C(=O)CN=C(c2ccc(F)cc2)c2c1sc(C)c2C	none
CN1CCO[C@H]2CN(c3ncccn3)C[C@@H]21	none
C=CCN1CC[C@@H]2OCC[C@]2(C(=O)NCCc2ccccn2)C1	none
CO[C@@H]1C(O)[C@H](O[C@H]2CC[C@@]3(C=O)[C@H](CC[C@@H]4[C@@H]3CC[C@]3(C)[C@@H](C5=CC(=O)OC5)CC[C@]43O)C2)OC(C)[C@@H]1O (some centres undefined)	Tgondii IFNg -75
C/C1=C/C[C@@H](/C(C)=C/c2csc(C)n2)OC(=O)C[C@H](O)C(C)(C)C(=O)[C@H](C)[C@@H](O)[C@@H](C)CCC1	none
COc1ncccc1CN1CC[C@@H]2C[C@H](c3n[nH]c(C)n3)O[C@H]2C1	none
O=C(Nc1ccccc1)c1cc2cccnc2n(Cc2ccc(F)cc2)c1=O	none
O=C(Nc1cccc(Cl)c1)OC1CN2CCC1CC2 (centres undefined)	Tgondii IFNg -78
c1ccc2c(c1)[nH]c1cnccc12	none
C=CCSCC(=O)N1CCC2(CCNCC2)CC1	none
C[C@@H]1O[C@@H](O[C@@H]2C[C@@H](O)[C@]3(CO)[C@H]4[C@H](O)C[C@]5(C)[C@@H](C6=CC(=O)OC6)CC[C@]5(O)[C@@H]4CC[C@]3(O)C2)[C@H](O)[C@H](O)[C@H]1O	Tgondii IFNg -81
NC(=O)c1cn(C2OC(CO)[C@H](O)[C@@H]2O)c2ncnc(N)c12 (some centres undefined)	Tgondii IFNg -83.2
CN(C)c1ncc2c(c1C(=O)O)CCN(S(=O)(=O)C1CC1)C2	none
CCOCCCNC(=O)c1cc2cccnc2n(Cc2ccc(F)cc2)c1=O	none
O=C(Nc1cccnc1)c1cc2cccnc2n(Cc2ccccc2F)c1=O	none
Cc1nn(C)c(Cl)c1S(=O)(=O)N1C2CCC1c1cnc(N3CCOCC3)nc1C2 (centres undefined)	none
CN(C)C[C@@H]1CC2CN(c3ncc(F)cn3)CCC2N1C (some centres undefined)	none
O=C(NCCc1c[nH]c2ccccc12)c1cc2cccnc2n(Cc2ccccc2)c1=O	none
Cc1cc(C)c(NC(=O)c2cc3cccnc3n(Cc3ccccc3F)c2=O)c(C)c1	Tgondii IFNg -83.3
O=C(c1ccc2ccccc2c1)C12CN3CN(CN(C3)C1)C2	none
O=C(NCc1cnc2ccccc2c1)C1CC2(CCNCC2)CN1 (centres undefined)	none
O=C(Nc1ccccc1)c1cc2cccnc2n(Cc2ccccc2F)c1=O	none
c1cncc(CN2CCCC23CCCC3)c1	none
NC(=O)N1c2ccccc2[C@@H]2CNCC[C@@H]21	none
CCOCC12CCCOC1CCN(CC1CC1)C2 (centres undefined)	none
O=C(NCc1ccc(F)cc1)c1cc2cccnc2n(Cc2ccccc2)c1=O	none
Cc1cc(F)ccc1NC(=O)c1c(O)c2cccnc2n(Cc2ccccc2)c1=O	none
Cc1noc(C)c1CN1CCCC2(CN(CC(=O)O)CCO2)C1 (centres undefined)	none
CC(C)N(C)C(=O)C1CCC2(CCNCC2)O1 (centres undefined)	none
O=C(NCc1cccs1)c1cc2cccnc2n(Cc2ccc(Cl)cc2)c1=O	none
CO[C@@H]1CCN(C(=O)c2cccc(C)n2)[C@H]2CN(CC3CC3)C[C@@H]12	none
COc1cc2c(cc1OC)[C@@H]1C(=O)c3ccc(OC)c(CC=C(C)C)c3O[C@@H]1CO2	none
COCCN1CCC2(CCCN(Cc3ccccn3)C2)C1=O (centres undefined)	none
C/C(=C\c1csc(C)n1)[C@@H]1C[C@@H]2O[C@@H]2CCC[C@H](C)[C@H](O)[C@@H](C)C(=O)C(C)(C)[C@@H](O)CC(=O)O1	none
CN1CCC2OCCCC2(COc2ncccc2F)C1 (centres undefined)	none
COc1cc2c(cc1OC)[C@@H]1C(=O)c3ccc4c(c3O[C@@H]1CO2)CC(C(C)C)O4 (some centres undefined)	Tgondii IFNg -81.5
CC(NC(=O)c1cc2cccnc2n(Cc2ccc(Cl)cc2)c1=O)c1ccccc1 (centres undefined)	none
CO[C@H]1[C@H](O)[C@@H](O[C@H]2CC[C@]3(C=O)C4CC[C@]5(C)[C@@H](C6=CC(=O)OC6)CC[C@]5(O)C4CC[C@@H]3C2)O[C@@H](C)[C@@H]1O (some centres undefined)	Tgondii IFNg -83
CCC1CN(Cc2ccc(Cl)cc2F)CCN1C(C)C (centres undefined)	none
CS(=O)(=O)N1C[C@@H]2c3ccccc3CN[C@@H]2C1	none
COc1ccc(C2=NCC(=O)N(Cc3nc(-c4ccccc4)oc3C)c3sccc32)cc1	Tgondii IFNg -95.2
O=C(NCC1CCCO1)c1cc2cccnc2n(Cc2ccc(F)cc2)c1=O (centres undefined)	none
CN(C)C(=O)Oc1ccc(Br)cc1C(=O)Nc1ccc(F)c(Cl)c1	Tgondii IFNg -100.7
C/C(=C\c1ccco1)CN1CCC2(CCNCC2)C1	none
